Results on 40 compounds are retold here after PubChem BioAssay (Tox21).

Results filed as inconclusive are left out. Where a call stands in place of a potency, no number is given. Unmarked numbers belong to inactive results. Calls of active or inactive are those of the source. Calls come from the whole dose curve.

A short description of the assay: cAMP Responsive Elements (CRE) small molecule agonists, cell-based qHTS assay (AID 1963590). The note with it: CRE-bla HEK293T, beta-lactamase FRET ratio, 3 h; series mostly up to 92.4 µM; activation: at the top concentration. An excerpt: U.S. Tox21 Program National Center for Advancing Translational Sciences [NCATS] Division of Preclinical Innovation [DPI] U.S. Environmental Protection Agency [EPA] National Institutes of Environmental Health Sciences [NIEHS] National Toxicology Program [NTP] U.S. Food and Drug Administration [FDA] Tox21 Assay Overview: CREB (cyclic-AMP Responsive Element Binding Protein) is a cellular transcription factor. It binds to certain DNA sequences called cAMP Responsive Elements (CRE) and regulates the transcription of the genes. […] This cell line can be used to find agonists/antagonists of the cyclic AMP signaling pathway. The activation of the report gene under culture conditions can be detected by fluorescence intensity. This cell line has been used to screen the Tox21 10K compound library to identify agonists that induce oxidative stress.
Tox21 Assay Protocol Summary: CRE-bla Hek 293T cells were suspended in assay medium (DMEM containing 10% dialyzed FBS, 0.1 mM NEAA, 1 mM sodium pyruvate and 25 mM HEPES) and dispensed at 2,000 cells/5 uL /well into 1536-well black wall/clear bottom plates using a Multidrop Combi (ThermoFisher Scientific, Waltham, MA) dispenser. After the assay plates were incubated at 37 C/5% CO2 for 18 hrs, 23 nL of compounds dissolved in DMSO, positive controls or DMSO only was transferred to the assay plate by a pintool workstation (Kalypsys, San Diego, CA). After the plates were incubated at 37 C/5% CO2 for 3 hrs, 1 uL of LiveBLAzer B/G FRET substrate (Invitrogen, Carlsbad, CA) was added to each well using Bioraptr Flying Reagent Dispenser (FRD, Aurora Discovery, San Diego, CA). The plates were incubated at room temperature for 2 h.
`Clc1ccc(Cl)cc1`: the Potency result is “inactive”.

`O=S(=O)(Cl)Cl`: the “activation” value is -0.884%.

`C=CC1CC=CCC1` (stereo not given): the “activation” value is -2.24%.

Consider `CN(C)C(=O)Cl`, for which the Potency entry is “inactive”.

Regarding `Cc1ccc2ccccc2c1`, the “activation” value was 0.0613%.

For the compound `C1CS1`, the “activation” value is -0.937%.

On to `NC(=O)c1cc([N+](=O)[O-])cc([N+](=O)[O-])c1`, for which the “activation” value is -0.474% [at 42.5 µM].

As to `ClCCOCCCl`, the Potency entry was “inactive”.

As for `C1CCC(NC2CCCCC2)CC1`, the Potency entry was “inactive”.

For `N#Cc1ccccn1`, the Potency result was “inactive”.

`COc1c(C(C)(C)C)cc([N+](=O)[O-])c(C)c1[N+](=O)[O-]`: the “activation” value was 4.01%.

In the case of `CC(C)=C[C@@H]1[C@@H](C(=O)OCc2coc(Cc3ccccc3)c2)C1(C)C`, the Potency result is “inactive”.

Regarding `O=S(=O)(c1ccc(O)cc1)c1ccc(O)cc1`, the Potency entry was “inactive”.

On to `N#CCCO`, for which the “activation” value is 0.463%.

On to `C=C(C)CCl`, for which the Potency result is “inactive”.

Consider `C[N+](=O)[O-]`, for which the “activation” value is -0.366%.

Regarding `CN(N=O)c1ccccc1`, the Potency entry was “inactive”.

For the compound `CC[n+]1c(-c2ccccc2)c2cc(N)ccc2c2ccc(N)cc21`, the Potency entry is “inactive”.

For the compound `CCNc1nc(NC(C)C)nc(SC)n1`, the Potency entry is “inactive”.

As for `CCCCCCCCn1cc[n+](C)c1`, the “activation” value is -0.255%.

For `Oc1ccc(Cl)c(Cl)c1`, the “activation” value is -1.16%.

With `CCCCCCCCOC(=O)c1ccc(C(=O)OCCCCCCCC)c(C(=O)OCCCCCCCC)c1`, the “activation” value was 1.55%.

As for `CC(=O)[C@H]1CC[C@H]2[C@@H]3CC[C@H]4C[C@](C)(O)CC[C@]4(C)[C@H]3CC[C@]12C`, the “activation” value was 0.995% [at 42.5 µM].

Take `NNC(=O)c1ccccc1`: the “activation” value was 1.64%.

As to `OC[P+](CO)(CO)CO`, the Potency result was “inactive”.

As to `CNCC(O)c1ccc(O)cc1` (stereo not given), the Potency result was “inactive”.

As to `O=S(=O)(c1ccccc1)c1ccccc1`, the “activation” value is 0.0363%.

Take `C[N+]1(C)CCCCC1`: the “activation” value is -1.34%.

`O=S(=O)(O)C(F)(F)C(F)(F)C(F)(F)C(F)(F)C(F)(F)C(F)(F)F`: the “activation” value is -1.14%.

`CC(C)CCCCCCOC(=O)c1ccccc1C(=O)OCCCCCCC(C)C`: the Potency result is “inactive”.

For the compound `ClC(Cl)(Cl)c1ccccc1`, the Potency entry was “inactive”.

With `COC(=O)NS(=O)(=O)c1ccc(N)cc1`, the Potency result is “inactive”.

On to `C[N+](C)(C)C`, for which the Potency entry was “inactive”.

In the case of `CCC(=O)OC1(c2ccccc2)CCN(C)CC1`, the “activation” value is -1.49%.

Consider `Clc1cccc(Cl)c1`, for which the Potency result was “inactive”.

As for `CN(C)CCC#N`, the Potency result was “inactive”.

Regarding `[Cd+2].[Cl-].[Cl-]`, the “activation” value is 2.24%.

As for `Cc1ccc2c(C)cccc2c1`, the “activation” value is 0.1%.

As for `COP(=O)(OC)C(O)C(Cl)(Cl)Cl` (stereo not given), the Potency entry was “inactive”.

In the case of `Nc1ccc(-c2ccc(N)c(N)c2)cc1N`, the “activation” value was 4.27%.
